Experimental findings from the supplement of paper PMC6555819 are described below.

Assay in all cases: PBM binding z-score (relative to random genomic background probes); higher = stronger binding; sequences stand for … in GC…GCGATTGACAGCGTAGAATGAAGG
Assay [1] deals with PPARg:RXRa DBDmut IVT, anti-RXR (DBD mutation: RXRa K156A/R161A, NR concentration 270 nM, RXRa partner concentration 90 nM). In a few lines: (§1)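 The probes on custom Agilent 4×180K protein-binding microarrays were double-stranded, with 34-nt variable regions bearing direct-repeat seeds, single-nucleotide variants, half-site ablations and random human genomic background sequences. Incubation lasted 1 h with ligand-free nuclear receptor dimers in PBS pH 7.4, 2% milk, 0.02% Triton X-100, 1 mM DTT, 0.2 mg/mL BSA and 0.4 mg/ml salmon testes DNA. Antibodies against each partner (one per run) detected bound dimers, and fluorescence scans were regression-normalized. Binding z-scores take the random background probes as reference.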

The test system of assay [2] is PPARg:RXRa IVT, anti-PPARg (NR concentration 270 nM, RXRa partner concentration 90 nM). In a few lines:
as §1

The subject of assay [3] is PPARg DBDmut:RXRa IVT, anti-PPARg (DBD mutation: PPARg1 K132A/R137A, NR concentration 270 nM, RXRa partner concentration 90 nM). In a few lines:
as §1

In assay [4] the test system is PPARg DBDmut IVT, anti-PPARg (DBD mutation: PPARg1 K132A/R137A, NR concentration 270 nM). In a few lines:
as §1

The subject of assay [5] is PPARg homodimer (NR concentration 180 nM). In a few lines: as §1
In assay [6] the test system is PXR:RXRa (NR concentration 270 nM, RXRa partner concentration 90 nM). In a few lines: as §1
Assay [7] deals with PXR homodimer (NR concentration 270 nM). In a few lines: as §1
Assay [8] deals with RARa:RXR (NR concentration 270 nM, RXRa partner concentration 90 nM). The gist of the method:
as §1

The test system of assay [9] is RARa homodimer (NR concentration 270 nM). The gist of the method:
as §1

Assay [10] has as its system RARb:RXRa (NR concentration 270 nM, RXRa partner concentration 90 nM). In a few lines: as §1
Assay [11] concerns RARb homodimer (NR concentration 270 nM). The gist of the method:
as §1

Assay [12] deals with RARg:RXRa (NR concentration 270 nM, RXRa partner concentration 90 nM). The gist of the method: as §1
Assay [13] has as its system RARg homodimer (NR concentration 270 nM). In a few lines: as §1
Assay [14] relates to RXRa DBDmut IVT, anti-RXR (DBD mutation: RXRa K156A/R161A, NR concentration 90 nM). The gist of the method: as §1
Assay [15] relates to RXRa homodimer (NR concentration 180 nM). The gist of the method:
as §1

Assay [16] deals with THRa:RXRa (NR concentration 90 nM, RXRa partner concentration 90 nM). In a few lines:
as §1

Assay [17] has as its system THRa homodimer (NR concentration 90 nM). The gist of the method:
as §1

The test system of assay [18] is VDR homodimer (NR concentration 270 nM). In a few lines: as §1

Turning to ATATCTAGGTAAAAGTTCAGTGAATCCCGAGGAT, the PBM binding z-score in assay [1] was determined as 6; in assay [2] it was 6.34; in assay [3], 1.91; in assay [4], 1.42; in assay [5] it was 1.87; in assay [6], 2.33. For the same sequence, the PBM binding z-score worked out at 1.9 in assay [7]; 1.6 in [8]; 1.5 in assay [9]; 2.56 in assay [10]; 2.58 in [11]; 2.11 in [12]. For the same sequence, the PBM binding z-score in assay [13] was 2.05; in [14], 0.832; in assay [15], 1.62; in assay [16], 1.38; in [17] it was 0.52; in assay [18], 2.01.
With CCTAGTTGGTCAGGTGGTCACACACCGGATATGA, the PBM binding z-score in assay [1] is 0.0405; in assay [2], 0.926; in [3], -0.00343; in assay [4] it was -0.318; in assay [5], 1.26; in assay [6] it was 0.174. Also, the PBM binding z-score was determined as 0.369 in [7]; 0.505 in [8]; 1.18 in [9]; 1.25 in assay [10]; 1.48 in assay [11]; 1.03 in assay [12]. Also, the PBM binding z-score is 1.38 in assay [13]; -0.358 in assay [14]; 0.463 in [15]; 0.254 in assay [16]; 0.259 in [17]; 0.314 in [18].
With AGAATGAGGTTACCAGAGATCAGGGAAACGCTTG, the PBM binding z-score in assay [1] was 3.82; in assay [2], 3.51; in [3], 1.02; in [4], -0.0941; in assay [5], 0.651; in assay [6], 1.95. Further, the PBM binding z-score was -0.0597 in [7]; 2.47 in [8]; 0.341 in assay [9]; 2.15 in assay [10]; 0.721 in assay [11]; 2.28 in assay [12]. In addition, the PBM binding z-score in [13] amounted to 1.8; in assay [14], 1.1; in [15], 2.88; in assay [16], 3.28; in assay [17], 0.705; in assay [18], 0.106.
As to TCTAGTTGGTCACGGAGGTCACACGCGACGGGTA, the PBM binding z-score in assay [1] amounted to 2.46; in assay [2], 4.38; in assay [3], 1.06; in [4], 1.9; in assay [5], 3.12; in assay [6] it was 4.55. In addition, the PBM binding z-score in assay [7] amounted to 1.5; in assay [8], 4.54; in assay [9] it was 1.78; in assay [10], 3.87; in [11], 4.41; in assay [12], 4.66. Further, the PBM binding z-score in assay [13] is 4.95; in [14], 1.4; in assay [15] it was 4.97; in assay [16] it was 3.67; in [17], 2.4; in assay [18], 3.43.
ATCTGTAGGTTATCGGGTCATTCAGTTTGCGCAT: the PBM binding z-score in assay [1] came out at 4.65; in assay [2], 5.29; in [3] it was 1.81; in [4] it was 1.76; in assay [5], 2.43; in assay [6], 3.86. For the same sequence, the PBM binding z-score in assay [7] was determined as 7.32; in assay [8] it was 3.93; in assay [9], 1.11; in [10], 2.71; in assay [11], 3.19; in assay [12], 3.59. In addition, the PBM binding z-score in assay [13] was 2.78; in assay [14], 1.68; in assay [15], 3.48; in assay [16], 3.36; in assay [17], 3.04; in assay [18], 3.95.
ATCGAAGGGTCGAAGGTGAGTATACCCACCCGAA: the PBM binding z-score was -0.959 in assay [1]; 1.2 in assay [2]; 0.357 in assay [3]; -0.0817 in [4]; 0.676 in assay [5]; 1.64 in assay [6]. The PBM binding z-score in assay [7] was -0.184; in assay [8], 2.48; in assay [9], -0.374; in assay [10], 2.15; in assay [11], 1.32; in assay [12], 2.67. Also, the PBM binding z-score in assay [13] is 1.99; in assay [14], 0.0916; in [15], 3.12; in assay [16], 1.05; in assay [17], -0.355; in assay [18], 0.519.
As for GCTTACGGGTCAAAGGTTATGGCATGAATAGAAT, the PBM binding z-score in assay [1] came to 5.17; in [2], 5.79; in assay [3], 1.49; in [4], 1.1; in assay [5], 3.11; in assay [6], 6.13. In addition, the PBM binding z-score in assay [7] was found to be 0.477; in assay [8], 8.41; in [9], 1.41; in assay [10], 4.56; in assay [11] it was 3.46; in assay [12], 6.98. In addition, the PBM binding z-score in assay [13] is 5.3; in [14] it was 2.31; in assay [15], 9.82; in [16], 3.79; in assay [17], 0.408; in assay [18], 1.51.
Regarding ATAGAAAGGTCGAAGGTGAGTATACCCACCCGAA, the PBM binding z-score in [1] is 0.0338; in assay [2], 2.05; in [3], 1.17; in [4], 0.496; in [5] it was 1.85; in [6], 2.82. Besides, the PBM binding z-score in [7] was 0.22; in [8], 4.08; in [9] it was 0.667; in [10] it was 3.64; in assay [11], 2.36; in assay [12], 4.23. Moreover, the PBM binding z-score was determined as 3.8 in [13]; 0.55 in assay [14]; 4.9 in [15]; 2 in assay [16]; 0.0452 in assay [17]; 0.757 in [18].
